Reference: the supplement of paper PMC9694430

Experiments:
Test in all cases: thermal shift delta Tm vs DMSO control; higher = stronger stabilization (binding)
Conditions in all cases: 12.5 µM; protein concentration 2 µM
[1] = test system: LOC_OS02G45750-cb003
In short: (§1)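 Purified, E. coli-expressed rice kinase domain constructs were tested by differential scanning fluorimetry in 96-well plates: 19.5 μl of 2 μM kinase in 100 mM potassium phosphate pH 7.5, 150 mM NaCl, 10% glycerol, 5 × SYPRO Orange, plus compound in DMSO. Fluorescence was read from 25°C to 95°C at 0.05°C/s. Melting temperatures came from Boltzmann fits, and the shift is the triplicate mean relative to protein with DMSO alone.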

[2] = test system: LOC_OS02G54510-cb004
In short: as §1

[3] = test system: LOC_OS03G04050-cb001
In short: as §1

[4] = test system: LOC_OS03G12390-cb001
In short: as §1

[5] = test system: LOC_OS03G27990-cb004
In short: as §1

[6] = test system: LOC_OS03G50450-cb001
In short: as §1

[7] = test system: LOC_OS03G50810-cb003
In short: as §1

[8] = test system: LOC_OS04G35114-cb001
In short: as §1

[9] = test system: T1, LOC_OS04G38480-cb003
T1 sequence (whole entry): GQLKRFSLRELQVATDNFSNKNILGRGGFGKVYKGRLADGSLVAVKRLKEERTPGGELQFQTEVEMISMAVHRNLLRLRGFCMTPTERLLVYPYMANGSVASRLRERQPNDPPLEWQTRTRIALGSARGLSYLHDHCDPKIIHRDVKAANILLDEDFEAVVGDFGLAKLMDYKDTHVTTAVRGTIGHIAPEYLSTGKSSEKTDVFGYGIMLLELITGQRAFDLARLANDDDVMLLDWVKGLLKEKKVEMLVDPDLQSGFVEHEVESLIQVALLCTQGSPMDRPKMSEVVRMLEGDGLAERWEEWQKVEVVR
In short: as §1

[10] = test system: T2, LOC_OS04G41100-cb001
T2 sequence (whole entry): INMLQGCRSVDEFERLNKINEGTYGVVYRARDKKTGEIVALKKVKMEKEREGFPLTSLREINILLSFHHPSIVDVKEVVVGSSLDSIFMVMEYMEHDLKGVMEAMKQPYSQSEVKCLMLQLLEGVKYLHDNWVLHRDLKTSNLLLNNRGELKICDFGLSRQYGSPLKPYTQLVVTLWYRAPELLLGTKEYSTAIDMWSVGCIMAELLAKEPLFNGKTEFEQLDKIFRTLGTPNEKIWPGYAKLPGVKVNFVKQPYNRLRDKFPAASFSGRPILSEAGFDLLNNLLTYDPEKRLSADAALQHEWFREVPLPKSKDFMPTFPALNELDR
In short: as §1

[11] = test system: LOC_OS04G57630-cb004
In short: as §1

[12] = test system: LOC_OS05G07850-cb002
In short: as §1

[13] = test system: LOC_OS05G16824-cb004
In short: as §1

[14] = test system: LOC_OS05G28520-cb001
In short: as §1

[15] = test system: LOC_OS05G30820-cb001
In short: as §1

[16] = test system: LOC_OS05G43570-cb004
In short: as §1

[17] = test system: LOC_OS06G16330-cb003
In short: as §1

[18] = test system: T3, LOC_OS06G22820-cb001
T3 sequence (whole entry): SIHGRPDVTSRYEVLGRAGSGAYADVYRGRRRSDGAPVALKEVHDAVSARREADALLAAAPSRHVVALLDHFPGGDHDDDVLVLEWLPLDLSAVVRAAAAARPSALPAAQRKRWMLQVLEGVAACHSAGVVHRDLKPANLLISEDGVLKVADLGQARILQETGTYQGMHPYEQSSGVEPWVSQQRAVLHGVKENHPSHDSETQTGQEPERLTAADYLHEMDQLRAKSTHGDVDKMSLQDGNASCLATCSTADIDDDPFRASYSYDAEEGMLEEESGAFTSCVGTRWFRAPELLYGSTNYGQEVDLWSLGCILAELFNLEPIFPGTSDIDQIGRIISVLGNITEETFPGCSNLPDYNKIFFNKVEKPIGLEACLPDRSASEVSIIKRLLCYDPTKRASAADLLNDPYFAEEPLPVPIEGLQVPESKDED
In short: as §1

[19] = test system: LOC_OS07G06570-cb004
In short: as §1

[20] = test system: LOC_OS07G07230-cb001
In short: as §1

Sequence of LOC_OS06G16330-cb003 (as listed by the source): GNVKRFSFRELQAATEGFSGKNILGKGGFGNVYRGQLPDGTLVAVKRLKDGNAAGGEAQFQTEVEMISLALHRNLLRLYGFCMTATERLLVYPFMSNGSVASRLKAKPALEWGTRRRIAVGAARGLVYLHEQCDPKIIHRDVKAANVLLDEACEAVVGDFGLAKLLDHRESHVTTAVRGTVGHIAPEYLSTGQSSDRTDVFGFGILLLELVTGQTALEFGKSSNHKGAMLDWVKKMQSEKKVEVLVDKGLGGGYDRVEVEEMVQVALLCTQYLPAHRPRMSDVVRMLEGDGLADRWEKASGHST

Structure (SMILES)	thermal shift delta Tm [1]	thermal shift delta Tm [2]	thermal shift delta Tm [3]	thermal shift delta Tm [4]	thermal shift delta Tm [5]	thermal shift delta Tm [6]	thermal shift delta Tm [7]	thermal shift delta Tm [8]	thermal shift delta Tm [9]	thermal shift delta Tm [10]	thermal shift delta Tm [11]	thermal shift delta Tm [12]	thermal shift delta Tm [13]	thermal shift delta Tm [14]	thermal shift delta Tm [15]	thermal shift delta Tm [16]	thermal shift delta Tm [17]	thermal shift delta Tm [18]	thermal shift delta Tm [19]	thermal shift delta Tm [20]
O=C1c2ccc(Nc3ccc(F)cc3F)cc2CCc2ccc(OC[C@H](O)CO)cc21 [Skepinone-L]	0.45 °C	-0.21 °C	-0.01 °C	-0.61 °C	0.11 °C	0.06 °C	-0.16 °C	1.82 °C	1.25 °C	0.53 °C	-0.62 °C	1.02 °C	-0.73 °C	0.27 °C	0.6 °C	0.4 °C	-0.23 °C	0.53 °C	0.41 °C	-0.05 °C
COc1ccc(Cl)c(Nc2nc3ccccc3nc2NS(=O)(=O)c2cccc(NC(=O)C(C)(C)N)c2)c1 [Pilaralisib (XL147)]	1.06 °C	-0.18 °C	0.85 °C	2.37 °C	1.12 °C	1.09 °C	1.54 °C	2.89 °C	2.92 °C	1.52 °C	2.01 °C	2.9 °C	2.11 °C	0.49 °C	0.75 °C	1.75 °C	1.96 °C	2.03 °C	0.12 °C	0.54 °C
COc1cc2c(Nc3ccc(NC(=O)c4ccccc4)cc3)ncnc2cc1OCCCN1CCOCC1	2.66 °C	0.37 °C	0.55 °C	0.43 °C	0.34 °C	0.3 °C	1.85 °C	2.46 °C	0.65 °C	0.59 °C	1.89 °C	5.62 °C	1.9 °C	1.02 °C	0.36 °C	0.4 °C	1.97 °C	0.94 °C	0.77 °C	0.42 °C
CC(C)NC(=O)COc1cccc(-c2nc(Nc3ccc4[nH]ncc4c3)c3ccccc3n2)c1	1.3 °C	0.55 °C	0.76 °C	-0.25 °C	0.71 °C	0.77 °C	0.84 °C	1.5 °C	1.83 °C	0.68 °C	0.57 °C	1.61 °C	-3.52 °C	0.71 °C	0.73 °C	0.42 °C	0.58 °C	0.84 °C	0.26 °C	-0.31 °C
Cc1c[nH]c2nc(Nc3ccc(N4CCN(C)CC4)c(F)c3)nc(-c3cccc(CC#N)c3)c12	11.6 °C	3.94 °C	0.91 °C	13 °C	8.79 °C	8.2 °C	9.84 °C	12.4 °C	6.06 °C	1.61 °C	4.89 °C	15 °C	12.3 °C	3.05 °C	0.83 °C	1.16 °C	17.6 °C	-0.11 °C	2.22 °C	0.57 °C
COc1cc2ccc(=O)oc2cc1O [Scopoletin]	0.7 °C	0.13 °C	0.44 °C	0.02 °C	0.3 °C	0.69 °C	0.22 °C	0.41 °C	0.05 °C	0.47 °C	-0.06 °C	0.76 °C	2.23 °C	-0.1 °C	0.06 °C	-0.08 °C	-0.43 °C	0.22 °C	1.13 °C	0.87 °C
